{"source": "PubChem BioAssay (EPA / NIEHS)", "note": "Values joined by “and” are separate entries in the source; they are usually repeats but may differ in a detail not shown here. Identical values can stand only once. Active and inactive are the calls of the source. Rule for the calls: active = hit-call score of the fitted dose curve at least 0.9, where 1 is the maximum; inactive = score below 0.9."}
{"test": "BSK_KF3CT_SRB: Viability Assessment in the BioMAP Diversity Plus: KF3CT Assay (AID 2283069);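 note: fitted for both signal gain and loss against DMSO baseline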", "conditions": "primary human keratinocytes with fibroblasts", "experimental": "BSK_KF3CT is a cell-based, multiplexed-readout assay that uses keratinocytes and foreskin fibroblasts, a human skin primary cell co-culture, with measurements taken at 24 hours after chemical dosing in a 96-well plate.BSK_KF3CT_SRB is an assay component measured in the BSK_KF3CT assay. It measures 0.1% sulforhodamine related to cell death using Sulforhodamine staining technology.Data from the assay component BSK_KF3CT_SRB was analyzed into 1 assay endpoint. This assay endpoint, BSK_KF3CT_SRB, was analyzed with bidirectional fitting relative to DMSO as the negative control and baseline of activity. Using a type of viability reporter, gain or loss-of-signal activity can be used to understand changes in the signaling. Furthermore, this assay endpoint can be referred to as a primary readout, because this assay has produced multiple assay endpoints where this one serves a signaling function. To generalize the intended target to other relatable targets, this assay endpoint is annotated to the cell morphology intended target family, where the subfamily is cell conformation.\nThe levels of cell surface (or secreted, indicated by the prefix \"s\") biomarker endpoints were measured by ELISA. Overt cytotoxicity to cells in confluent adherent cultures (all systems other than the BT system) was assessed by measuring total protein levels using sulforhodamine B (SRB) staining in parallel cultures at the time of biomarker measurements, indicated as SRB endpoints. For proliferation assays for adherent cell types, individual cell types are cultured at sub-confluence and relative cell numbers quantified by SRB staining at time points optimized for each system (48 h: 3C and CASM3C systems; 72 h: BT and HDF3CGF systems; 96 h: SAg system). SRB was performed by staining cells with 0.1% SRB after fixation with 10% TCA and reading wells at 560 nm.Viability and proliferation of PBMC (T cells) was quantified by Alamar Blue reduction for the SAg and BT systems. For PBMC viability (referred to as PBMC Cytotoxicity within the assay endpoint names), cells were plated (75,000/well in a 96-well plate) and then chemical samples added for 1 h before addition of activators, SEB and TSST-1 (20 ng/mL final concentration each). Cells were incubated for 90 h. Then, Alamar Blue (20 uL/well) (Invitrogen, Cat DAL1100) was added for 6 h, and the plates were read with a fluorescence microplate reader at 546/580 nm (excitation/emission). For PBMC proliferation, cells were plated and activated as above but incubated for only 16 h prior to addition of Alamar Blue. Plates were read after 6 h."}
{"smiles": "O=C(O)C(F)(F)C(F)(F)F", "outcome": "inactive"}
{"smiles": "CS(C)(=O)=O", "outcome": "inactive"}
{"smiles": "FC(F)(F)C(F)(F)C(F)(F)C(F)(F)CCI", "outcome": "inactive"}
{"smiles": "FC(F)(F)C(F)(F)C(F)(F)N(C(F)(F)C(F)(F)C(F)(F)F)C(F)(F)C(F)(F)C(F)(F)F", "outcome": "inactive"}
{"smiles": "CCCCNc1ccccc1", "outcome": "inactive"}
{"smiles": "OCC(F)(F)C(F)(F)C(F)(F)F", "outcome": "inactive"}
{"smiles": "N=C(N)C(F)(F)C(F)(F)C(F)(F)C(F)(F)C(F)(F)C(F)(F)C(F)(F)F", "outcome": "inactive"}
{"smiles": "CC(=O)Nc1ccc(N=Nc2cc(C)ccc2O)cc1", "outcome": "inactive"}
{"smiles": "C=CC(=O)OCC(F)(F)C(F)(F)C(F)(F)C(F)(F)COC(=O)C=C", "AC50": "41.7 µM (active) and 43.2 µM (active)"}
{"smiles": "CC(CCl)OP(=O)(OC(C)CCl)OC(C)CCl", "note": "(stereo not given)", "outcome": "inactive"}
{"smiles": "FC(F)(F)C(F)(F)C(F)(F)C(F)(F)C(F)(F)C(F)(F)C(F)(F)C(F)(F)F", "outcome": "inactive"}
{"smiles": "CCCCC(CC)COP(=O)(O)OCC(CC)CCCC", "note": "(stereo not given)", "outcome": "inactive"}
{"smiles": "OCCCC(F)(F)C(F)(F)C(F)(F)C(F)(F)C(F)(F)C(F)(F)C(F)(F)F", "AC50": "24.2 µM (active) and 49 µM (active)"}
{"smiles": "FC(F)(F)C(F)(F)C(F)(F)C(F)(F)C(F)(F)C(F)(F)CC1CO1", "note": "(stereo not given)", "outcome": "inactive"}
{"smiles": "O=C(O)C(F)(F)C(F)(F)C(F)(F)C(F)(F)C(F)(F)C(F)(F)C(F)(F)C(F)(F)C(F)(F)C(F)(F)C(F)(F)C(F)(F)F", "outcome": "inactive"}
{"smiles": "OCC(F)(F)C(F)(F)C(F)(F)C(F)F", "outcome": "inactive"}
{"smiles": "FC(F)(F)C(F)(F)C(F)(F)C(F)(F)C(F)(F)C(F)(F)C(F)(F)I", "outcome": "inactive"}
{"smiles": "O=S(=O)(O)C(F)(F)C(F)(F)C(F)(F)C(F)(F)C(F)(F)C(F)(F)C(F)(F)F", "outcome": "inactive"}
{"smiles": "O=C(O)C(F)(F)C(F)(F)C(F)(F)C(F)(F)C(F)(F)C(F)(F)C(F)(F)C(F)(F)Cl", "AC50": "41.7 µM (active) and 49.7 µM (active)"}
{"smiles": "CCCCCCCCC(F)(F)C(F)(F)C(F)(F)C(F)(F)C(F)(F)C(F)(F)F", "outcome": "inactive"}
{"smiles": "C=CC(=O)OCC(F)(F)C(F)(F)C(F)(F)C(F)(F)C(F)(F)C(F)(F)C(F)(F)F", "outcome": "inactive"}
{"smiles": "NC(=O)C(F)(F)C(F)(F)C(F)(F)C(F)(F)F", "outcome": "inactive"}
{"smiles": "O=C(O)C(F)(F)C(F)(F)C(F)(F)C(F)(F)C(F)(F)C(F)(F)C(F)(F)C(F)(F)C(F)(F)C(F)F", "AC50": "52.4 µM (active) and 49.3 µM (active)"}
{"smiles": "C=CC(F)(F)C(F)(F)C(F)(F)C(F)(F)C(F)(F)C(F)(F)C(F)(F)C(F)(F)F", "outcome": "inactive"}
{"smiles": "O=C(O)C=C(C(F)(F)F)C(F)(F)F", "outcome": "inactive"}
{"smiles": "CCCCCCC(C)OC(=O)CCCCC(=O)OC(C)CCCCCC", "note": "(stereo not given)", "outcome": "inactive"}
{"smiles": "O=C(O)C(F)(F)C(F)(F)C(F)(F)C(F)(F)F", "outcome": "inactive"}
{"smiles": "O=C(CC(=O)C(F)(F)C(F)(F)F)C(F)(F)F", "outcome": "inactive"}
{"smiles": "CCCCCCOC(=O)c1ccccc1O", "outcome": "inactive"}
{"smiles": "FC(F)(F)C(F)(F)C(F)(F)C(F)(F)C(F)(F)C(F)(F)CCS", "outcome": "inactive"}
{"smiles": "OCC(F)(F)C(F)(F)C(F)(F)C(F)(F)C(F)(F)C(F)F", "outcome": "inactive"}
{"smiles": "CCN(CC)c1ccc2c(C)cc(=O)oc2c1", "outcome": "inactive"}
{"smiles": "C=C(C)C(=O)OCC(F)(F)C(F)(F)C(F)(F)F", "outcome": "inactive"}
{"smiles": "CCc1c(Br)c(Br)c(Br)c(Br)c1Br", "outcome": "inactive"}
{"smiles": "FC(F)(F)C(F)(F)C(F)(F)CI", "outcome": "inactive"}
{"smiles": "O=C(O)C(F)(OC(F)(F)C(F)(OC(F)(F)C(F)(OC(F)(F)C(F)(F)C(F)(F)F)C(F)(F)F)C(F)(F)F)C(F)(F)F", "note": "(stereo not given)", "outcome": "inactive"}
{"smiles": "COC(=O)CCC(F)(F)C(F)(F)C(F)(F)C(F)(F)F", "outcome": "inactive"}
{"smiles": "FC(F)(I)C(F)(F)C(F)(F)C(F)(F)I", "AC50": "52.6 µM (active) and 51.1 µM (active) and 58.7 µM (active)"}
{"smiles": "FC(F)(Br)C(F)(F)C(F)(F)C(F)(F)C(F)(F)C(F)(F)Br", "outcome": "inactive"}
{"smiles": "CCc1ccc(C(c2ccc(CC)cc2)C(Cl)Cl)cc1", "AC50": "29.2 µM (active)"}
